NPSR antagonist – neuropeptide S receptor (human) antagonism, cAMP. Q6W5P4. CHO-NPSR cells, cAMP TR-FRET, antagonist mode. Potency, µM (top dose mostly 38.3 µM), hits mostly inhibitors. 220,000 tested, 1% active; also: nearly all actives have a fitted effect of over 50% in size
Target sequence (Q6W5P4 whole entry, looked up): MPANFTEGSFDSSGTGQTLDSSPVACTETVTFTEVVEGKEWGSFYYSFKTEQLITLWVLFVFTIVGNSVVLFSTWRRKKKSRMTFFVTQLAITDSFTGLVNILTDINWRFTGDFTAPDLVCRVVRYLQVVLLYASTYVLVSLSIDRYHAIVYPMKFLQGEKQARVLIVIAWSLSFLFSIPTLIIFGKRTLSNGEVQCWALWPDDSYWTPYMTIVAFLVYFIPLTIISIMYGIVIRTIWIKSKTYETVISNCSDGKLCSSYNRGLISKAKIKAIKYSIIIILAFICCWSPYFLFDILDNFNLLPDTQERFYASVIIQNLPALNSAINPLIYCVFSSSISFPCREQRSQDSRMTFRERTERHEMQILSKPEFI
ALDH1A1 block – blocks purified human ALDH1A1 activity; Purified ALDH1A1, NADH fluorescence, propionaldehyde substrate; 220,000 tested, 7.3% active; Potency, µM (titrated, usually from 75.3 µM), usual class: inhibitors; P00352; active = well fitted inhibition curve with a large enough effect, not every such curve was filed as active; inconclusive = small, poorly fitted or top-dose-only effect, or another doubt; inactive = no such curve, though single readings can be large or run the other way
Tau fluor cs – counter-screen for tau fibril formation inhibitors; 280,000 tested, 0.93% active; tau K18 P301L Alexa594 fluorescence, heparin fibrillization; Potency, µM (doses to about 57.7 µM); also: nearly all actives have a fitted effect of over 55% in size
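Human K18 P301L tau (15 uM unlabeled plus 0.24 uM Alexa 594-labeled, final) in 100 mM sodium acetate pH 7 was mixed with compound and 20 uM heparin and incubated 6 hr at 37 C.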
HPGD inh – blocks human HPGD enzyme activity | P15428 | purified HPGD, NADH fluorescence kinetic, PGE2 substrate | Potency, µM, usual class: inhibitors | 150,000 tested, 4.3% active; active = well fitted inhibition curve with a large enough effect, not every such curve was filed as active; inconclusive = small, poorly fitted or top-dose-only effect, or another doubt; inactive = no such curve, though single readings can be large or run the other way
Target sequence (P15428 whole entry, looked up): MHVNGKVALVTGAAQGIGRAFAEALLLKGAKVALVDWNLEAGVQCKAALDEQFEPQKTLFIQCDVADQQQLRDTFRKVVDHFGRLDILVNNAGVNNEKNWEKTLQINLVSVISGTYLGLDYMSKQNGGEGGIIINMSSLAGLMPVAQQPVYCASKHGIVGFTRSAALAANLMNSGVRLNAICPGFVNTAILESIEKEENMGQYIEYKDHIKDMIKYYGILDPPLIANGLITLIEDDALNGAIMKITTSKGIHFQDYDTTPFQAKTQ
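20 nM HPGD preincubated 15 min at room temperature with compound in 50 mM Tris-HCl pH 8, 0.01% Tween 20. Started with 1 mM NAD+ and 30 uM prostaglandin E2; NADH fluorescence (360/450 nm) read 5 times over 30-s intervals, last minus first.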
Tau fibril ThT – tau fibrillization inhibition (ThT binding); recombinant tau K18 P301L (four-repeat tau fragment), heparin-induced fibrillization, ThT fluorescence; P10636; Potency, µM (series often up to 57.4 µM), most hits filed as inhibitors; 270,000 tested, 2.1% active; also: nearly all actives have a fitted effect of over 55% in size
Target sequence (P10636 561-689 P618L limits assumed): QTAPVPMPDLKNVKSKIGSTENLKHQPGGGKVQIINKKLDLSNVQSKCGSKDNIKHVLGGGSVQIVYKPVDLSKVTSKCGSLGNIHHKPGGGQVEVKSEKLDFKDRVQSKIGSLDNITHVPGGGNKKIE
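Aggregation was driven by heparin (20 uM final) acting on recombinant tau […] bearing P301L in 100 mM sodium acetate pH 7; fibrils were detected with Thioflavin T.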
Tau FP inhib – blocks human tau fibril formation measured by polarization; P10636; K18 P301L tau heparin fibrillization, Alexa594 FP, 6 h; Potency, µM (top dose mostly 57.7 µM), actives largely listed as inhibitors; 280,000 tested, 0.39% active; also: nearly all actives have a fitted effect of over 55% in size
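FP of Alexa 594-tau after heparin (20 uM) induction. Substrate: human K18 P301L, 15 uM unlabeled, 0.24 uM labeled. Buffer 100 mM sodium acetate pH 7. 6 hr, 37 C.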
Of the large screens only hits and unclear results are named; the others gave an inactive call; [ ] = another dose, or the depositor's remark. The list is not random: actives were taken first. Their share in the collection is about 9.5%. Unless noted, calls follow the shape of the dose curve; as a rule, active = well fitted curve in the direction sought with a large enough effect; inconclusive = small, poorly fitted or top-dose-only effect, or another doubt; inactive = no such curve, though single readings can be large; an effect the other way counts as inactive or inconclusive.

COc1cccc(Cn2c(CNC(=O)C(C)C)nc3cccnc32)c1	none (no result: NPSR antagonist, ALDH1A1 block, HPGD inh)
O=C(O)c1ccccc1C(=O)Nc1n[nH]c(=S)s1	ALDH1A1 block 6.31µM, HPGD inh 8.91µM, Tau fibril ThT inconclusive, Tau FP inhib inconclusive
Cc1ccc(NS(=O)(=O)c2ccc3nc(-c4ccccc4)[nH]c3c2)cc1Cl	Tau fluor cs inconclusive, Tau fibril ThT inconclusive, Tau FP inhib 10µM (no result: NPSR antagonist, ALDH1A1 block, HPGD inh)
CCN1C(=O)c2cccc3c(S(=O)(=O)NCc4ccco4)ccc1c23	ALDH1A1 block inconclusive
CCOC(=O)N1CCC(NC(=O)C2CCN(S(=O)(=O)c3c(C)noc3C)CC2)CC1	none
Cc1cc2c(nc1C)CCCCN2C[C@H](O)CN1CCCc2nc(-c3ccc(Br)cc3)ccc21	none (no result: NPSR antagonist, HPGD inh)
CCN(CCCNC(=O)c1c(C)cc(=O)oc1C)c1ccccc1	ALDH1A1 block 7.9µM
C=CCN(CC=C)S(=O)(=O)c1ccc(NC(=S)NC(=O)/C=C/c2ccc(C)cc2)cc1	none
O=C(Nc1ccc2nc(-c3ccc(Br)o3)[nH]c2c1)c1ccco1	Tau fibril ThT inconclusive
COc1ccc2cnnc(SCC(=O)Nc3ccc(C(=O)O)cc3)c2c1OC	ALDH1A1 block inconclusive, HPGD inh inconclusive
O=C(c1ccccc1)n1c(=S)nc2ccccn21	Tau fibril ThT inconclusive, Tau FP inhib inconclusive (no result: HPGD inh)
COC(=O)C(=NNc1c(C)n(C)n(-c2ccccc2)c1=O)C(=O)OC	none
Cc1cc2c(cc1S(=O)(=O)NCc1ccc(F)cc1)OCCN2C	none (no result: NPSR antagonist, ALDH1A1 block, HPGD inh)
Cc1oc(=O)c(NC(=O)c2ccc(Cl)cc2)cc1C(=O)c1ccccc1	NPSR antagonist inconclusive, ALDH1A1 block 3.5µM, HPGD inh 32µM, Tau fibril ThT 18µM, Tau FP inhib inconclusive
COc1cnc(-c2ccccn2)nc1Sc1ccc(F)cc1	ALDH1A1 block 7.9µM (no result: HPGD inh)
O=C(NCc1ccccc1F)c1cccs1	HPGD inh inconclusive
COc1cccc(Cn2c(OCC3CCCO3)nc3c2c(=O)n(C)c(=O)n3C)c1 (stereo not drawn)	ALDH1A1 block 7.1µM
Cc1c(C(=O)O)c(C(=O)O)c2n1CCS2	none (no result: ALDH1A1 block, HPGD inh)
Cc1c(N/N=C(\C#N)C(=O)c2ccc(Cl)cc2)c(=O)n(-c2ccccc2)n1C	ALDH1A1 block inconclusive, HPGD inh 28µM
Cc1ccc(Oc2cc(NC(=O)CCCn3nc([N+](=O)[O-])c(Cl)c3C)cc([N+](=O)[O-])c2)cc1	Tau fluor cs 7.9µM[quencher]
Cc1ccc(O)c(C(=O)c2cnc3onc(-c4ccc(F)cc4)c3c2)c1	ALDH1A1 block 14µM, Tau fluor cs inconclusive, HPGD inh 13µM, Tau fibril ThT inconclusive
CC(=O)c1ccc(NC(=O)c2cnn3ccccc23)cc1	ALDH1A1 block 12.6µM, HPGD inh inconclusive, Tau fibril ThT inconclusive
COc1ccc(OCCNc2cc(N3CCOCC3)ccc2[N+](=O)[O-])cc1	Tau fluor cs inconclusive, HPGD inh inconclusive, Tau fibril ThT 5µM
O=C(CN1CCN(c2ncccn2)CC1)Nc1ccccc1-n1cccc1	ALDH1A1 block 14.1µM
N#CC1=C(SCC(=O)NCc2ccccc2)NC(=O)CC1c1ccco1 (stereo not drawn)	ALDH1A1 block 8.9µM
O=C(Cn1nnc(-c2cccs2)n1)N1CCOCC1	none (no result: HPGD inh)
O=C(c1cnccn1)N1CCC2(CC1)CN(c1ccccn1)C2	ALDH1A1 block inconclusive (no result: NPSR antagonist, Tau fluor cs, Tau fibril ThT, Tau FP inhib)
O=[N+]([O-])c1ccc(N2CCCCCC2)c(S(=O)(=O)N2CCCCC2)c1	NPSR antagonist inconclusive, ALDH1A1 block 25µM
O=C(Nc1nnc(C(F)(F)F)s1)c1ccc(N2C(=O)C3C4C=CC(C4)C3C2=O)cc1 (stereo not drawn)	HPGD inh 14µM
O=[N+]([O-])c1cccc(-c2n[nH]c(=S)n2Cc2ccccc2)c1	ALDH1A1 block inconclusive, HPGD inh 25µM
O=C(NC(CSCc1ccccc1)C(=O)N/N=C/c1ccc(O)cc1O)c1ccc([N+](=O)[O-])cc1 (stereo not drawn)	NPSR antagonist inconclusive, ALDH1A1 block inconclusive, Tau fluor cs 13µM[quencher], Tau fibril ThT inconclusive, Tau FP inhib inconclusive
CC(C)NC(=O)c1ccc(C2SCC(=O)N2Cc2ccccc2)cc1 (stereo not drawn)	HPGD inh 3.2µM
C=CC[C@@](C(C)=O)(C(=O)OC)C(NC(=O)OC)c1ccccc1 (stereo partly drawn)	none (no result: NPSR antagonist)
CCN(CC)c1ccc(NC2CC(=O)N(CCc3ccc(OC)cc3)C2=O)cc1 (stereo not drawn)	Tau fluor cs inconclusive, Tau fibril ThT 11µM, Tau FP inhib inconclusive (no result: ALDH1A1 block, HPGD inh)
Cc1ccc(-c2nc3ccc(NS(=O)(=O)c4ccccc4)cc3[nH]2)o1	ALDH1A1 block 8.9µM, Tau fibril ThT inconclusive
Cc1ccc(N(CCC#N)C(=O)CSc2ccc3c(c2)OCCO3)cc1	ALDH1A1 block inconclusive
CC(=O)N1CCN(C(=S)c2ccc(Cl)cc2)CC1	ALDH1A1 block 17.8µM, HPGD inh 25.1µM
CCN1C(=O)[C@H]2[C@H]3[C@H](O)[C@H](O)C/C(=N/NC(=O)OCc4ccccc4)[C@H]3CC[C@@H]2C1=O	none (no result: NPSR antagonist, HPGD inh)
COc1ccc2[nH]c(=O)c(CN(Cc3nnnn3Cc3ccco3)C3CCCCC3)cc2c1	ALDH1A1 block inconclusive, HPGD inh inconclusive, Tau fibril ThT inconclusive, Tau FP inhib inconclusive
O=C1NNC(c2ccccc2)=N/C1=C\c1ccco1	ALDH1A1 block inconclusive, Tau fluor cs inconclusive, Tau fibril ThT 18µM, Tau FP inhib inconclusive (no result: HPGD inh)
CCCCCCSC1=C(C#N)C(c2ccc(C)o2)CC(=O)N1 (stereo not drawn)	ALDH1A1 block 7.9µM, HPGD inh 32µM
CCc1cc(-c2n[nH]c(=S)n2Cc2ccccc2)cs1	ALDH1A1 block 5.6µM, HPGD inh 14µM
Cc1cc(C(=O)Nc2nc(-c3ccccn3)cs2)ccc1[N+](=O)[O-]	ALDH1A1 block inconclusive, Tau fluor cs inconclusive, Tau fibril ThT 11µM (no result: HPGD inh)
Oc1ccccc1C1Nc2cccc3cccc(c23)N1	ALDH1A1 block 24µM, HPGD inh inconclusive
Cc1nnc(SCC(=O)c2ccc(Cl)cc2)s1	ALDH1A1 block inconclusive (no result: HPGD inh)
CC(=O)Nc1nc(-c2ccc3c(c2)CCN3S(C)(=O)=O)cs1	ALDH1A1 block inconclusive, Tau fluor cs inconclusive, Tau FP inhib inconclusive (no result: HPGD inh)
O=[N+]([O-])c1ccc(N/N=C2\CC3CC=CC23)cc1 (stereo not drawn)	ALDH1A1 block inconclusive, Tau fluor cs inconclusive, Tau fibril ThT 14µM (no result: HPGD inh)
Cn1ncc(S(=O)(=O)Cc2ccccc2)c(Cl)c1=O	NPSR antagonist inconclusive, ALDH1A1 block 1.1µM, Tau fibril ThT inconclusive, Tau FP inhib inconclusive (no result: HPGD inh)
CCOC(=O)C1CCCN(C(=O)CC(c2ccccc2)c2ccccc2)C1 (stereo not drawn)	HPGD inh 28µM
Cc1ccc(C(=O)N2CCC(C)CC2)cc1C	ALDH1A1 block 11µM, HPGD inh 0.79µM
COc1c(O)cc(O)cc1O	none (no result: NPSR antagonist)
COc1ccc(C(=O)c2ccc(OC)cc2OC)cc1	none (no result: ALDH1A1 block, HPGD inh, Tau fibril ThT)
CCCCC#Cc1nc(NC)c2ncn([C@@H]3O[C@@H](CO)[C@H](O)[C@H]3O)c2n1	none (no result: NPSR antagonist)
CCCN(CC(=O)Nc1ccc(Cl)cc1Cl)C(=O)/C=C/c1ccco1	ALDH1A1 block 0.22µM
CC1(C)CC2CC(C)(CN2C(=O)COc2cccc3ccccc23)C1 (stereo not drawn)	NPSR antagonist inconclusive, HPGD inh 32µM

Screening results deposited in PubChem by National Center for Advancing Translational Sciences (NCATS).
